Records with an inconclusive call do not appear. A call without a number means that no potency is given here. The source made the active and inactive calls. Calls follow the shape of the dose curve; as a rule, active = well fitted cell-killing curve with a large enough effect in the repeat runs; inconclusive = weak or mixed curves, or effect the other way; inactive = flat fitted curve, though single readings scatter.
Potency is read from the fitted curve at half-maximal effect.

The nature of this experiment: qHTS assay to identify small molecule antagonists of the estrogen related receptor signaling pathway with the pleiotropic PPARgamma coactivator (PGC) cell viability counter screen (AID 1224822;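 also: viability read after 17.5 h compound exposure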). Particulars: ERR/PGC reporter cell line viability counter screen; series mostly up to 46.1 µM. From the text: National Center for Advancing Translational Sciences [NCATS]
NIH Chemical Genomics Center [NCGC]
U.S. Environmental Protection Agency [EPA]
National Institutes of Environmental Health Sciences [NIEHS]
National Toxicology Program [NTP]
U.S. Food and Drug Administration [FDA]
Estrogen related receptors (ERRs), the first orphan nuclear receptors discovered, play an important role in the control of cellular energy metabolism. ERRs are required for high-energy production in response to the environmental challenges. The pleiotropic PPARgamma coactivator (PGC) is a major partner of ERR and a key regulator in energy homeostasis. Together they have been implicated in the etiology of metabolic disorders such as Type 2 diabetes and metabolic syndrome. ERR-alpha was also identified as an adverse marker for breast cancer progression; ERR-alpha-positive tumors have a poor prognosis. To screen and to identify environmental compounds that perturb the ERR and PGC/ERR signaling pathways could provide valuable information for potential therapeutic or preventive measures in the treatment of metabolic disease. To differentiate true PGC/ERR antagonists or agonist from cytotoxic substances, the assay is multiplexed with cell viability assay.
Tox21 Assay Protocol Summary:
The PGC/ERR cells were dispensed at 2,000 cells/5 ul/well in 1536-well white plates using a Multidrop dispenser. After the assay plates were incubated at a 37 C/5% CO2 incubator for 6 hours, 23 nL of compounds dissolved in DMSO, positive and negative controls or DMSO only was transferred to the assay plate by a pin tool. The plates were incubated at 37 C for 17.5 hours. 1 ul/well of CellTiter-Fluor reagent was added into the assay plates using a Flying Reagent Dispenser. After 30 min incubation at 37 C/5% CO2, the fluorescence intensity in the plates was measured using a ViewLux plate reader.
A general note: qHTS replaces the single test concentration by a dilution series.
Regarding `N.N.O=C(O)C1(C(=O)O)CCC1.[Pt+2]`, the Potency entry is “inactive”.
For `N#Cc1cc([N+](=O)[O-])c2sc(C(N)=O)[n+]([O-])c2c1`, the Potency entry was “inactive”.
Then `CCCN(CC1CC1)c1nc(C)nc(Nc2c(Cl)cc(Cl)cc2Cl)c1Cl`, with “inactive”; and `COCCOc1cc2ncnc(Cl)c2cc1OCCOC`, with “inactive”; and `O=C(O)CNC(=O)C(CS)Cc1ccccc1` (stereo not given), with “inactive”.
In the case of `O=c1c2ccccc2nc2n1CCc1c-2[nH]c2ccccc12` it was “inactive”; in that of `O=c1cc(N2CCOCC2)oc2c(-c3ccccc3)cccc12`, “inactive”; in that of `N[C@@H](Cc1ccc(O)c(O)c1)C(=O)O`, “inactive”.
Then `O=[N+]([O-])c1ccc(CNc2nc(NCc3cccc(C(F)(F)F)c3)nc3nc[nH]c23)cc1`, with “inactive”; and `NCCSSCCN`, with “inactive”.
Turning to `COc1cccc(OC)c1OCCNCC1COc2ccccc2O1` (stereo not given), the Potency result was “inactive”.
In the case of `Nc1nc2[nH]c(=O)cnc2c(=O)[nH]1` it was “inactive”; in that of `NCCCC(=O)O`, “inactive”.
In the case of `O=c1[nH]c2ccccc2c2ccccc12`, the Potency entry was “inactive”.
In the case of `C#CC(N)CCC(=O)O` (stereo not given) it was “inactive”; in that of `CCOC(=O)N1CCN(/[N+]([O-])=N/Oc2ccc([N+](=O)[O-])cc2[N+](=O)[O-])CC1`, 13.9 µM (active); in that of `CC(C)(C=O)Cc1cc(C(C)(C)C)c(O)c(C(C)(C)C)c1`, “inactive”.
In the case of `CO/N=C(\C(=O)N[C@@H]1C(=O)N2C(C(=O)O)=C(COC(C)=O)CS[C@H]12)c1csc(N)n1` (stereo in doubt) it was “inactive”.
Consider `Brc1cc2c(cc1[C@H]1Nc3ccccc3[C@H]3C=CC[C@H]31)OCO2`, for which the Potency entry is “inactive”.
Then `CO[C@H]1O[C@@H]2O[C@]3(C)CC[C@@H]4[C@@H](C)CC[C@H]([C@H]1C)[C@]24OO3`, with “inactive”; and `COc1ccc(CCN(C)CCc2ccc(OC)c(OC)c2)cc1OC`, with “inactive”.
For `COc1cc(C(O)C(=O)O)ccc1O` (stereo not given), the Potency result is “inactive”.
Then `Cc1nc2c(OCc3ccccc3)cccn2c1CC#N`, with “inactive”.
In the case of `Nc1nc2c(nc(Br)n2C2OC3COP(=O)(O)O[C@@H]3C2O)c(=O)[nH]1` (stereo not given in full) it was “inactive”; in that of `CCCCCCCCCC[Si](C)(C)CCC(=O)NC(Cc1ccc(C)cc1)c1ccccc1` (stereo not given), “inactive”.
In the case of `Nc1ccc(-c2nc3ccc(-c4nc5ccc(N)cc5[nH]4)cc3[nH]2)cc1` it was “inactive”; in that of `CCOC(=O)[C@H](CCc1ccccc1)N[C@@H](C)C(=O)N1[C@H](C(=O)O)C[C@H]2CCCC[C@@H]21`, “inactive”.
Regarding `CNC(=O)[C@H]1O[C@@H](n2cnc3c(NCc4cccc(I)c4)ncnc32)[C@H](O)C1O` (stereo not given in full), the Potency entry was “inactive”.
In the case of `C=CC(N)CCC(=O)O` (stereo not given) it was “inactive”; in that of `CCn1c(=O)[nH]c2cc(Cl)c(Cl)cc21`, “inactive”; in that of `C[C@H]1CC2C3CCC4=CC(=O)C=C[C@]4(C)[C@@]3(Cl)[C@@H](O)C[C@]2(C)[C@@]1(O)C(=O)CO` (stereo not given in full), “inactive”.
Then `O=C(O)C1CCNCC1`, with “inactive”; and `COc1ccccc1N1CCN(CCN(C(=O)C2CCCCC2)c2ccccn2)CC1`, with “inactive”; and `CCCCCCCCc1ccc(-c2ccc(C(=O)O)cc2)cc1`, with “inactive”.
In the case of `CNc1ncnc2c1ncn2[C@@H]1O[C@H](CO)C(O)[C@H]1O` (stereo not given in full) it was “inactive”; in that of `Nc1ccc(-c2ccc3ccccc3n2)cc1`, “inactive”; in that of `Cc1cccc(/C=C/c2ccccc2)n1`, “inactive”.
Consider `Nc1ncnc2c1ncn2C1CCCC1`, for which the Potency result is “inactive”.
As to `O=C(O)C1=CCCN(CCON=C(c2ccccc2)c2ccccc2)C1`, the Potency result is “inactive”.
Then `c1ccc(CN2CCC3(CCCc4ccccc43)CC2)cc1`, with “inactive”.
